# Records with an inconclusive call do not appear. Calls of active or inactive are those of the source. Calls follow the shape of the dose curve; as a rule, active = well fitted inhibition curve with a large enough effect; inconclusive = small, poorly fitted or top-dose-only effect; inactive = no such curve, though single readings can be large or run the other way.
# Test: qHTS Screen of the MIPE 4.0 Collection Against Ewings Sarcoma (RDES) (AID 1259252); also: nearly all actives have a fitted effect of over 35% in size
# Conditions: RD-ES Ewing sarcoma viability, CellTiter-Glo, 48 h; series mostly up to 45.8 µM
# Summary of the method: (§1)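 Cells plated in serum-containing RPMI (5% FBS) and treated with compound dilutions for 48 h. Readout luminescent viability; normalization relied on vehicle (no inhibition) and media-only columns (full inhibition).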
# Potency is read from the fitted curve at half-maximal effect.
row,SMILES,Potency
1,COc1cc2nc(N3CCN(C(=O)C4COc5ccccc5O4)CC3)nc(N)c2cc1OC (centres undefined),inactive
2,NCCc1cnc[nH]1,5.9 µM (active)
3,CC(C)(Oc1ccc(C2CC2(Cl)Cl)cc1)C(=O)O (centres undefined),8.55 µM (active)
4,CCC1(C)CC(=O)NC1=O (centres undefined),inactive
5,NC(=O)OCC(COC(N)=O)c1ccccc1,inactive
6,NC(=O)NO,20.9 µM (active)
7,CN1CCN(C2=Nc3cc(Cl)ccc3Nc3ccccc32)CC1,inactive
8,CCN1CCCC1CNC(=O)c1cc(S(=O)(=O)CC)c(N)cc1OC (centres undefined),inactive
9,CN1CCC(=C2c3ccccc3CC(=O)c3sccc32)CC1,11.8 µM (active)
10,COc1ccc2c(c1)c(CC(=O)O)c(C)n2C(=O)c1ccc(Cl)cc1,14.8 µM (active)
11,CN(C)c1nc(N(C)C)nc(N(C)C)n1,inactive
12,CC(C(=O)O)c1cccc(C(=O)c2ccccc2)c1 (centres undefined),7.43 µM (active)
13,CN1CCN2c3ccccc3Cc3ccccc3C2C1 (centres undefined),20.9 µM (active)
14,CN1CCC(=C2c3ccccc3C=Cc3ccccc32)CC1,9.35 µM (active)
15,Fc1ccc([C@@H]2CCNC[C@H]2COc2ccc3c(c2)OCO3)cc1,inactive
16,Clc1ccc2c(c1)C(N1CCNCC1)=Nc1ccccc1O2,10.5 µM (active)

row,SMILES,Potency
1,CCOC(=O)C(C)(C)Oc1ccc(Cl)cc1,inactive
2,O=c1[nH]cc(F)c(=O)[nH]1,5.26 µM (active)
3,CCc1cccc2c3c([nH]c12)C(CC)(CC(=O)O)OCC3 (centres undefined),inactive
4,COc1ccc(CCN(C)CCCC(C#N)(c2ccc(OC)c(OC)c2)C(C)C)cc1OC (centres undefined),inactive
5,O=C1c2c(O)ccc(O)c2C(=O)c2c(NCCNCCO)ccc(NCCNCCO)c21,0.166 µM (active)
6,Nc1nc2c(ncn2COC(CO)CO)c(=O)[nH]1,26.4 µM (active)
7,O=C(c1ccc(OCCN2CCCCC2)cc1)c1c(-c2ccc(O)cc2)sc2cc(O)ccc12,2.35 µM (active)
8,Nc1ccn([C@H]2CC[C@@H](CO)O2)c(=O)n1,inactive
9,CCOC(=O)c1ncn2c1CN(C)C(=O)c1cc(F)ccc1-2,inactive
10,CC(C)NCC(O)COc1ccc(CCOCC2CC2)cc1 (centres undefined),inactive
11,Cn1c(=O)c2c(ncn2C)n(C)c1=O,inactive
12,O=C(c1ccc(F)cc1)C1CCN(CCn2c(=O)[nH]c3ccccc3c2=O)CC1,inactive
13,CC[C@@]1(O)C(=O)OCc2c1cc1n(c2=O)Cc2cc3c(CN(C)C)c(O)ccc3nc2-1,0.0332 µM (active)
14,O=c1c(-c2ccc(O)cc2)coc2cc(O)cc(O)c12,18.7 µM (active)
15,Cn1ccc2cc3c(cc21)CCN3C(=O)Nc1cccnc1,16.6 µM (active)
16,CC12CC3CC(C)(C1)CC(N)(C3)C2,inactive

# Test: qHTS Screen of the MIPE 4.0 Collection Against Ewings Sarcoma (TC71) (AID 1259253); also: nearly all actives have a fitted effect of over 40% in size
# Conditions: TC71 Ewing sarcoma viability, CellTiter-Glo, 48 h; series mostly up to 45.8 µM
# Summary of the method: as §1
row,SMILES,Potency
1,COc1cc2nc(N3CCN(C(=O)C4COc5ccccc5O4)CC3)nc(N)c2cc1OC (centres undefined),16.6 µM (active)
2,O=C1N(c2ccccc2)c2ccccc2C1(Cc1ccncc1)Cc1ccncc1,16.6 µM (active)
3,NC(=O)NO,5.9 µM (active)
4,CCN1CCCC1CNC(=O)c1cc(S(=O)(=O)CC)c(N)cc1OC (centres undefined),inactive
5,CN1CCC(=C2c3ccccc3CC(=O)c3sccc32)CC1,13.2 µM (active)
6,CN1CCN2c3ccccc3Cc3ccccc3C2C1 (centres undefined),16.6 µM (active)
7,CN1CCC(=C2c3ccccc3C=Cc3ccccc32)CC1,16.6 µM (active)
8,Fc1ccc([C@@H]2CCNC[C@H]2COc2ccc3c(c2)OCO3)cc1,18.7 µM (active)
9,Clc1ccc2c(c1)C(N1CCNCC1)=Nc1ccccc1O2,16.6 µM (active)
10,CCOC(=O)C(C)(C)Oc1ccc(Cl)cc1,inactive
11,Cn1cnc2c1c(=O)[nH]c(=O)n2C,23.5 µM (active)
12,O=C1c2c(O)ccc(O)c2C(=O)c2c(NCCNCCO)ccc(NCCNCCO)c21,0.0935 µM (active)
13,Nc1nc2c(ncn2COC(CO)CO)c(=O)[nH]1,23.5 µM (active)
14,O=C(c1ccc(OCCN2CCCCC2)cc1)c1c(-c2ccc(O)cc2)sc2cc(O)ccc12,7.43 µM (active)
15,Nc1ccn([C@H]2CC[C@@H](CO)O2)c(=O)n1,inactive
16,CCOC(=O)c1ncn2c1CN(C)C(=O)c1cc(F)ccc1-2,inactive
17,CC(C)NCC(O)COc1ccc(CCOCC2CC2)cc1 (centres undefined),inactive
18,CC[C@@]1(O)C(=O)OCc2c1cc1n(c2=O)Cc2cc3c(CN(C)C)c(O)ccc3nc2-1,0.0372 µM (active)
19,Cn1ccc2cc3c(cc21)CCN3C(=O)Nc1cccnc1,23.5 µM (active)
20,CC12CC3CC(C)(C1)CC(N)(C3)C2,inactive

# Test: qHTS Screen of the MIPE 4.0 Collection Against Ewings Sarcoma (EW8) (AID 1259255); also: nearly all actives have a fitted effect of over 35% in size
# Conditions: EW8 Ewing sarcoma viability, CellTiter-Glo, 48 h; series mostly up to 45.8 µM
# Summary of the method: as §1
row,SMILES,Potency
1,NCCc1cnc[nH]1,inactive
2,CC(C)(Oc1ccc(C2CC2(Cl)Cl)cc1)C(=O)O (centres undefined),7.62 µM (active)
3,CCC1(C)CC(=O)NC1=O (centres undefined),inactive
4,O=C1N(c2ccccc2)c2ccccc2C1(Cc1ccncc1)Cc1ccncc1,inactive
5,CCN1CCCC1CNC(=O)c1cc(S(=O)(=O)CC)c(N)cc1OC (centres undefined),20.9 µM (active)
6,COc1ccc2c(c1)c(CC(=O)O)c(C)n2C(=O)c1ccc(Cl)cc1,inactive
7,CN(C)c1nc(N(C)C)nc(N(C)C)n1,inactive
8,Clc1ccc2c(c1)C(N1CCNCC1)=Nc1ccccc1O2,16.6 µM (active)
9,CCc1cccc2c3c([nH]c12)C(CC)(CC(=O)O)OCC3 (centres undefined),inactive
10,Cn1cnc2c1c(=O)[nH]c(=O)n2C,23.5 µM (active)
11,COc1ccc(CCN(C)CCCC(C#N)(c2ccc(OC)c(OC)c2)C(C)C)cc1OC (centres undefined),inactive
12,O=C1c2c(O)ccc(O)c2C(=O)c2c(NCCNCCO)ccc(NCCNCCO)c21,0.059 µM (active)
13,Nc1ccn([C@H]2CC[C@@H](CO)O2)c(=O)n1,inactive
14,Cn1c(=O)c2c(ncn2C)n(C)c1=O,inactive
15,CC[C@@]1(O)C(=O)OCc2c1cc1n(c2=O)Cc2cc3c(CN(C)C)c(O)ccc3nc2-1,0.0332 µM (active)
16,O=c1c(-c2ccc(O)cc2)coc2cc(O)cc(O)c12,inactive
17,CC12CC3CC(C)(C1)CC(N)(C3)C2,inactive

# From PubChem BioAssay (NCATS)
